Screening data from PubChem BioAssay.
Abeta rescue – qHTS for compounds that reverse cellular toxicity of Amyloid beta (A-beta) peptide in yeast: Primary Screen; Potency, µM (highest dose often 46.1 µM), most hits filed as activators; yeast expressing A-beta42, growth rescue, OD600, 48 h; response scale: 0% DMSO, 100% iron-clioquinol control; 410,000 tested, 0.063% active; note: nearly all actives have a fitted effect of over 55% in size
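Growth rescue measured by 600 nm absorbance after 48 h yeast culture at 30 C with compound. Values normalized between DMSO and an equimolar ferric chloride plus clioquinol control.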
TDP-43 yeast inh – qHTS of TDP-43 Inhibitors. TDP-43 expressing yeast growth rescue, BacTiter-Glo, 24 h. Potency, µM (top dose mostly 46.1 µM), actives largely listed as activators. 410,000 tested, 1.8% active. AID 652104, 2013; note: nearly all actives have a fitted effect of over 50% in size
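Growth rescue of TDP-43-toxic yeast measured as ATP luminescence (BacTiter-Glo). Cells grown to mid-log in raffinose, induced in galactose at OD600=0.02, exposed to compound 24 hr at 30 deg C.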
FUS yeast rescue – qHTS for Suppressors of FUS Proteinopathy: Primary screen using FUS-linked yeast assay | Potency, µM (highest dose often 76.6 µM), most hits filed as activators | 390,000 tested, 0.24% active | S. cerevisiae FUS-expressing, growth rescue, OD600, 24 h; note: nearly all actives have a fitted effect of over 55% in size
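Quantitative HTS measuring growth restoration of FUS-toxic yeast. Galactose-induced cells (OD 0.005) were exposed 24hr at 30C to compounds at several concentrations, then absorbance at 600 nm was recorded.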
Mito fusion yeast – qHTS Assay for Small Molecule Inhibitors of Mitochondrial Division or Activators of Mitochondrial Fusion | S. cerevisiae fusion-defective mutant growth rescue, CellTiterGlo 48 h | Potency, µM (top dose mostly 46.1 µM), hits mostly activators | 320,000 tested, 0.23% active | AID 485298, 2010; note: nearly all actives have a fitted effect of over 45% in size
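Growth-rescue viability read-out: after 48 h at the non-permissive 37C in glycerol/ethanol YPEG, yeast mitochondrial fusion mutants are measured by CellTiterGlo luminescence; compounds (23 nl pinned per well) restoring growth score as division inhibitors or fusion activators.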
aSyn yeast inh – qHTS of alpha-syn Inhibitors. AID 652106, 2013. Yeast expressing alpha-synuclein, growth rescue, BacTiter-Glo, 24 h. Potency, µM (doses to about 46.1 µM), hits mostly activators. 370,000 tested, 0.14% active; note: nearly all actives have a fitted effect of over 65% in size
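Screening used galactose-induced yeast with toxic alpha-synuclein levels, exposed to compound for 24 hr at 30 deg C. Cell growth, read with BacTiter-Glo luminescence, gave the measured signal.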
A number is an active result; . = inactive; ? = inconclusive; / = no result given. Compounds with a hit are over-represented: about 2.2% of the library has one in this group of screens. Calls come from the whole dose curve; as a rule, active = well fitted curve in the direction sought with a large enough effect; inconclusive = small, poorly fitted or top-dose-only effect, or another doubt; inactive = no such curve, though single readings can be large; an effect the other way counts as inactive or inconclusive.

SMILES | Abeta rescue | TDP-43 yeast inh | FUS yeast rescue | Mito fusion yeast | aSyn yeast inh
COc1ccc(NC(=O)CCc2c(C)nc3c(-c4ccccc4)c(C)nn3c2C)cc1Cl | . | . | . | / | /
O=C1[C@H]2[C@H](C=CC[C@H]2C(=O)N2CCN(c3ccccc3)CC2)CCN1Cc1ccccc1 | . | 28µM | . | / | ?
Cc1ccc(N(C)C(=O)c2sc3nc4n(c(=O)c3c2C)CCCC4)cc1C | . | 15.8µM | . | / | /
COc1ccc(Cl)cc1C(=O)Nc1ccc2nc(Nc3cccc(Cl)c3)cc(C)c2c1 | ? | . | ? | / | /
CCCCC(=O)N1CCc2cc(OC)c(OC)cc2C1COc1ccc(C(=O)OCC)cc1 (stereo not drawn) | . | 22µM | ? | / | .
CSCC(C)N1CCC(n2nccc2NC(=O)c2ccccc2C)CC1 (stereo not drawn) | . | . | . | . | .
C#CCN1CC(N(C)CCOC(=O)CC2C=CCC2)CS1(=O)=O (stereo not drawn) | / | / | . | / | /
COc1cc(-n2c(C)nc3cc(C(=O)N4CCCCC4)ccc32)cc(OC)c1OC | / | / | . | / | /
Cc1c(C(=O)NCc2ccccc2Cl)sc2nc3n(c(=O)c12)CCCC3 | . | ? | . | / | /
CC(=O)Oc1c(Cl)c(N2CCOCC2)c(OC(C)=O)c2ccccc12 | . | 10µM | . | . | .
O=C(NC1CCCCN(Cc2ccc(Cl)cc2)C1=O)c1ccccn1 (stereo not drawn) | / | / | . | / | /
Cc1ccc(-c2nc3sccn3c2Nc2ccccc2C)cc1 | . | 35.5µM | ? | / | /
O=C(Nc1ccc2c(c1)OCO2)c1cc(C2CCCN(C(=O)CCc3ccccc3)C2)on1 (stereo not drawn) | . | 22µM | ? | / | .
O=C(COc1ccc(C(=O)c2ccc(F)cc2)cc1)NCc1ccc(F)cc1 | . | 20µM | / | . | .
Cc1nc2ccc(NS(=O)(=O)c3c(C)c(C)cc(C)c3C)cc2s1 | . | ? | . | . | .
c1ccc(-c2ccc(-c3csc4ncnc(Sc5nnnn5-c5ccccc5)c34)cc2)cc1 | / | / | / | / | .
Cc1ccc(C2c3[nH]c4ccccc4c3C[C@H]3C(=O)N(c4ccccc4C(=O)N4CCC(C(=O)O)CC4)C(=O)N23)cc1 (stereo partly drawn) | . | . | ? | . | .
COCCCn1c(-c2ccco2)nc2ccccc2c1=O | . | . | . | . | .
CC(C)N1CCCCC(NC(=O)c2ccc(F)cc2)C1=O (stereo not drawn) | / | / | . | / | /
O=C(CN1CCSc2ccccc21)NCc1ccccc1F | . | 13µM | . | / | .
COc1ccc(Cc2nc3c4cnn(-c5ccccc5F)c4ncn3n2)cc1 | . | ? | . | / | /
O=C1NC(=O)C2(CCc3ccccc32)N1 (stereo not drawn) | . | . | . | . | .
Cn1c(=O)c2[nH]c(SCC(=O)N3CCN(c4cccc(C(F)(F)F)c4)CC3)nc2n(C)c1=O | / | / | . | / | /
CC(C)CNC(=O)COC(=O)c1cncc(Br)c1 | . | . | 4.5µM | . | .
Cc1cc([N+](C)(C)C)cc(C)c1/C=C/c1ccnc2ccccc12 | / | / | / | / | .
SMILES | Abeta rescue | TDP-43 yeast inh | FUS yeast rescue | Mito fusion yeast | aSyn yeast inh
CCc1ccc(Nc2ncnc3sc4c(c23)CCCC4)cc1 | . | 20µM | . | / | .
COc1ccc(-c2csc(Nc3ccc(C)cn3)n2)cc1OC | ? | . | . | . | .
CCOCCc1nnc(NC(=O)C(=O)c2cc(C)n(-c3cccc(C)c3)c2C)s1 | . | 35µM | ? | / | /
Cc1ccc2nc(/C(C#N)=C/c3ccc(-c4cccc(Cl)c4)o3)[nH]c2c1 | . | 2µM | . | / | /
O=C(Oc1ccc2c(=O)c(Oc3ccc4ccccc4c3)coc2c1)c1cccnc1 | . | . | . | 15.8µM | .
CCOC(=O)C1CCC(=O)C1 (stereo not drawn) | . | . | . | / | .
CCc1nc(SCC(=O)Nc2nc3c(s2)CCCC3)c2ccccc2n1 | . | 10µM | . | . | .
Cc1nc(N)sc1N=Nc1ccc(F)cc1 | . | . | ? | . | .
COC(=O)[C@]12C[C@H](CC(=O)NCC3CCCCC3)C(=O)N(Cc3ccc(Cl)cc3Cl)C1=C[C@H](C(C)(C)C)O[C@@H]2C | / | / | . | / | /
Nc1cc(=O)[nH]c2c1CCC2 | / | / | / | / | .
COc1cccc(-c2cnc3c(NC=O)cc(-c4ccc(OC)cc4OC)cn23)c1 | . | 22.4µM | ? | / | .
Cc1ccc(-n2nc3c(=O)n(CCCC(=O)NCC(C)c4ccccc4)nc(C)c3c2C)cc1 (stereo not drawn) | / | . | . | ? | .
COC(=O)c1cn(-c2ccc3c(c2)[C@@]2(CC(=O)N(C)C2c2ccccc2)C(=O)N3CC(C)C)nn1 (stereo partly drawn) | / | / | . | / | /
CCc1ccccc1NC(=O)C1C(c2ccccc2)C1(Cl)Cl (stereo not drawn) | . | . | . | . | .
c1csc(-c2csc(-c3cccs3)n2)c1 | . | 12.6µM | . | . | .
O=C1c2ccccc2C2N1CCCN2C(=O)c1sc2ccccc2c1Cl (stereo not drawn) | . | 18µM | . | / | .
Cc1cc(C)c(C)c(S(=O)(=O)N2CCC(C(=O)NC3=NCCS3)CC2)c1C | . | . | . | . | .
O=C(Cc1ccc(F)cc1)OCN1C(=O)c2ccccc2C1=O | . | ? | . | . | .
CC(Oc1cccnc1[N+](=O)[O-])C(=O)Nc1cccc(Cl)c1 (stereo not drawn) | . | 16µM | . | . | .
Cc1nc(-c2cccc(F)c2)sc1CCNC(=O)Cc1ccc(F)cc1 | . | ? | . | / | /
O=C(Nc1ccc2snnc2c1)N1CCSCC1 | . | . | . | . | .
CCc1ccc(Nc2ncnc3nc[nH]c23)cc1 | . | . | . | . | .
